# Test results as given in PubChem BioAssay (NCATS).
# Unmarked numbers belong to inactive results. Inconclusive results are not listed. The list shows a part of the results. The source made the active and inactive calls. Unless noted, calls follow the shape of the dose curve; as a rule, active = well fitted curve in either direction with a large enough effect (not every such curve was filed as active); inconclusive = small, poorly fitted or top-dose-only effect, or another doubt; inactive = flat fitted curve, though single readings scatter.
# Legend:
# [1] = molecular target: Lysosomal acid glucosylceramidase (Homo sapiens) (UniProt P04062); assay: Glucocerebrosidase-p2 (AID 348; in the data active = potency below about 10 µM; also: potency is read from the fitted curve at half-maximal effect); settings: purified GBA, blue fluorogenic substrate, 40 min
# Summary of the method: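 Compounds titrated from 0.6 nM upwards against 0.2 nM enzyme in pH 5.9 citric acid/KH2PO4, taurocholate, tween-20; blue fluorogenic substrate 80 uM, 40 min room temperature, stopped and read Ex 365/Em 440 for AC50.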
# [2] = AP1 Signaling Pathway (AID 357); settings: ME-180 AP-1-bla reporter, EGF-induced, beta-lactamase ratio, 5 h; at 7.69 µM (top of the series) unless noted;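 also: ME-180 reporter cells stimulated with EGF at its EC50 level; % is scaled to controls: 0 for no effect and ±100 for the full control effect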
# Summary of the method: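 AP-1-bla ME-180 cells, Opti-MEM + 0.5% dialyzed FBS, plated overnight 37 °C. Cpd titration + EC50 EGF, 5 h 37 °C. CCF4 2.5 h RT; ex 405, em 460/530 ratio → %activity, AC50.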
# [3] = molecular target: Cytochrome P450 1A2 (Homo sapiens) (UniProt P05177); assay: p450-cyp1a2 (AID 410; calls by dose curve; also: potency is read from the fitted curve at half-maximal effect;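 as to activity change, negative = inhibition: -100% = full effect of reference inhibitor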)
# Summary of the method: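 Luminescent readout of luciferin formed from Luciferin-ME by human CYP1A2; data normalized against complete inhibition by 57 uM furafylline. Enzyme 20nM, substrate 100uM at Km, 100mM KPO4 buffer, 60 min reaction at room temperature.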
# [4] = NFAT Signaling Pathway (AID 444); settings: Jurkat NFAT-bla M1, carbachol, beta-lactamase ratio, 5 h; at 7.69 µM (top of the series) unless noted;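 also: carbachol stimulus at about its EC50 of 1 µM final; % is scaled to controls: 0 for no effect and ±100 for the full control effect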
# Summary of the method: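 Jurkat cells with NFAT-driven β-lactamase reporter and co-expressed M1 receptor, stimulated with carbachol (final 1 uM, ~EC50), compound titration, 5 h at 37 °C. CCF4 loaded 1 h at RT; 460/530 nm ratio gave %activity and AC50.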
# [5] = Stat Signaling Pathway (AID 446); settings: ME-180 SIE beta-lactamase reporter, IL-6 stimulated, 5 h; at 7.69 µM (top of the series) unless noted;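 also: ME-180 cervical cancer cells given 40 pM IL-6 alongside compound; SIE-controlled beta-lactamase reporter measured as 460/530 nm FRET emission ratio; % is scaled to controls: 0 for no effect and ±100 for the full control effect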
# Summary of the method: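 Screening format detects activators and inhibitors alike: ME-180 SIE-bla cells stimulated at 40 pM IL-6 for 5 hrs with compound, then dual-emission beta-lactamase read at 405 nm excitation.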
# [6] = molecular target: Glucocorticoid receptor (Homo sapiens) (UniProt P04150); assay: GR-GFP Redistribution (AID 450;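 active = compounds whose dose series gives a full or clear partial fitted curve of increased nuclear translocation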; also: potency is read from the fitted curve at half-maximal effect); settings: U2OS GR-GFP nuclear translocation, laser cytometry, 2 h
# [7] = molecular target: Glucocorticoid receptor (Homo sapiens) (UniProt P04150); assay: GR-EFC Redistribution (AID 451; calls by dose curve; also: potency is read from the fitted curve at half-maximal effect); settings: CHO-K1 GR-EFC translocation, beta-gal luminescence, 2 h
# Summary of the method: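 CHO-K1 cells expressing nuclear EA and GR-ED fragments of b-gal; compounds titrated up to 46 uM final, 2 h at 37 C. GR nuclear translocation read as complemented b-gal luminescence after 1 h RT detection.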
# [8] = molecular target: Mitogen-activated protein kinase 10 (Mus musculus) (UniProt Q61831); assay: JNK3 AlphaScreen Assay (AID 530);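 also: kinase came from lysate of stimulated human HepG2 cells; signal reports phosphorylation of biotinylated GST-cJun 1-79 at Ser73 with 10 µM ATP; % is scaled to controls: 0 for no effect and ±100 for the full control effect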
# Summary of the method: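 Pre-activated (IL-1β/TNFα) JNK3 in HepG2 lysates phosphorylates biotin-GST-cJun(1-79), 10 uM ATP; anti-phospho-cJun(Ser73) AlphaScreen read at room temperature, pH 7.6 Tris buffer. Compounds pre-incubated 15 min as titrations.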
# [9] = molecular target: 3',5'-cyclic-AMP phosphodiesterase 4B (Homo sapiens) (UniProt Q07343); assay: qHTS Assay for Inhibitors of PDE-IV (AID 607; active = well fitted activation curve with a large enough effect in the main read-out, with a control signal flat, not every such curve was filed as active; also: % of control where 0% means no effect)
# Summary of the method: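 The readout is membrane depolarisation from a cAMP-sensing CNG channel, detected with a potential dye at ex 535/em 590. Cells were HEK293-derived (endogenous PDE-IV) at 1000 cells/well, titrated up to 22.9 uM final.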
# [10] = molecular target: Ubiquitin carboxyl-terminal hydrolase 1 (Homo sapiens) (UniProt O94782); assay: Inhibitors of USP1/UAF1: Pilot qHTS (AID 504865; active = well fitted inhibition curve with a large enough effect; also: nearly all actives have a fitted effect of over 35% in size; also: potency is read from the fitted curve at half-maximal effect)
# Summary of the method: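 Deubiquitinase activity followed as kinetic rhodamine fluorescence release from 150 nM Ub-Rho. 1 nM USP1/UAF1 with compound, after 15 min room-temperature preincubation, in HEPES pH 7.8 buffer containing TCEP, EDTA, BSA and Tween-20.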
# [11] = qHTS profiling for inhibitors of Plasmodium falciparum proliferation (AID 504749; active = well fitted inhibition curve with a large enough effect; also: potency is read from the fitted curve at half-maximal effect;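 as to activity, negative = inhibition: 0% = DMSO vehicle and full inhibition = artemisinin control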; as to all read-outs here: nearly all actives have a fitted effect of over 60% in size); settings: P. falciparum in erythrocytes, SYBR Green DNA, 72 h; for activity, negative = inhibition: at 28.7 µM (top of the series)
# Summary of the method: (§1)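 P. falciparum-infected erythrocytes (0.3% parasitemia, 2.5% hematocrit) incubated with compound 72 h at 37 C, 5% CO2. Parasite DNA detected by SYBR Green after lysis, overnight at room temperature; normalised to 0.29 uM artemisinin and DMSO.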
# AS120 = assay: as above; settings: P. falciparum in erythrocytes, SYBR Green DNA, 72 h; series mostly up to 28.7 µM
# Summary of the method: as §1
# CP192 = assay: as above; settings: P. falciparum in erythrocytes, SYBR Green DNA, 72 h; series mostly up to 28.7 µM
# Summary of the method: as §1
# CP203 = assay: as above; settings: P. falciparum in erythrocytes, SYBR Green DNA, 72 h; series mostly up to 28.7 µM
# Summary of the method: as §1
# PC49 = assay: as above; settings: P. falciparum in erythrocytes, SYBR Green DNA, 72 h; series mostly up to 28.7 µM
# Summary of the method: as §1
# W2 = assay: as above; settings: P. falciparum in erythrocytes, SYBR Green DNA, 72 h; series mostly up to 28.7 µM
# Summary of the method: as §1
# [12] = qHTS Assay for Inhibitors of Fructose-1,6-bisphosphate Aldolase from Giardia Lamblia: Coupling assay counterscreen confirmation (AID 2795; active = well fitted inhibition curve with a large enough effect; also: % is scaled to controls: 0 for no effect and ±100 for the full control effect; nearly all actives have a fitted effect of over 55% in size)
# Summary of the method: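 Counterscreen, no aldolase: coupling enzyme reagent + cpd (up to 57.5 uM final), 10 min RT; add substrate + coupling system + AmpLite Red, 20 min RT; fluorescence ex 525/em 598 nm.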
# Sequence of Glucocorticoid receptor (Homo sapiens) (P04150 whole entry, looked up, the tested form may be a part): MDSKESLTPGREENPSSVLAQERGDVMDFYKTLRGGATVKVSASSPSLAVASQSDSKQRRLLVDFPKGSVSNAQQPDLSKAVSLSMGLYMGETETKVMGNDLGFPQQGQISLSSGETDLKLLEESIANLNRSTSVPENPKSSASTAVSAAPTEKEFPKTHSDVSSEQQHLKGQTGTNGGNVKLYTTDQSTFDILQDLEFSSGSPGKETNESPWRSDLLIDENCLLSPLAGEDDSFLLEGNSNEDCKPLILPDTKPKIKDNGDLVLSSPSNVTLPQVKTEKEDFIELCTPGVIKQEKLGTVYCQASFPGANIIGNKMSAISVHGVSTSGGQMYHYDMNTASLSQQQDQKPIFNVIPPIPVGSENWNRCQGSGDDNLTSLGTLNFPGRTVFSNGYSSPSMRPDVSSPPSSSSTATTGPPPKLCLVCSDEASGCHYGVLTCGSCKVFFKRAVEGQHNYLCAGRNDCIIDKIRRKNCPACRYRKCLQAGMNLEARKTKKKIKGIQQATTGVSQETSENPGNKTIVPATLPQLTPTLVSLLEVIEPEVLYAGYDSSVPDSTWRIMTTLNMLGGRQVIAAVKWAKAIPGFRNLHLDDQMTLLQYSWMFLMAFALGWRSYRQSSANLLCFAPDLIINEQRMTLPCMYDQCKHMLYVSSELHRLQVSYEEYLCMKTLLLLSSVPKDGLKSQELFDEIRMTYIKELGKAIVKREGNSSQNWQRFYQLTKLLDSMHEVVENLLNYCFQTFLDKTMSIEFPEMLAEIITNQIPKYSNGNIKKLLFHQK
# Sequence of Ubiquitin carboxyl-terminal hydrolase 1 (Homo sapiens) (O94782 whole entry, looked up): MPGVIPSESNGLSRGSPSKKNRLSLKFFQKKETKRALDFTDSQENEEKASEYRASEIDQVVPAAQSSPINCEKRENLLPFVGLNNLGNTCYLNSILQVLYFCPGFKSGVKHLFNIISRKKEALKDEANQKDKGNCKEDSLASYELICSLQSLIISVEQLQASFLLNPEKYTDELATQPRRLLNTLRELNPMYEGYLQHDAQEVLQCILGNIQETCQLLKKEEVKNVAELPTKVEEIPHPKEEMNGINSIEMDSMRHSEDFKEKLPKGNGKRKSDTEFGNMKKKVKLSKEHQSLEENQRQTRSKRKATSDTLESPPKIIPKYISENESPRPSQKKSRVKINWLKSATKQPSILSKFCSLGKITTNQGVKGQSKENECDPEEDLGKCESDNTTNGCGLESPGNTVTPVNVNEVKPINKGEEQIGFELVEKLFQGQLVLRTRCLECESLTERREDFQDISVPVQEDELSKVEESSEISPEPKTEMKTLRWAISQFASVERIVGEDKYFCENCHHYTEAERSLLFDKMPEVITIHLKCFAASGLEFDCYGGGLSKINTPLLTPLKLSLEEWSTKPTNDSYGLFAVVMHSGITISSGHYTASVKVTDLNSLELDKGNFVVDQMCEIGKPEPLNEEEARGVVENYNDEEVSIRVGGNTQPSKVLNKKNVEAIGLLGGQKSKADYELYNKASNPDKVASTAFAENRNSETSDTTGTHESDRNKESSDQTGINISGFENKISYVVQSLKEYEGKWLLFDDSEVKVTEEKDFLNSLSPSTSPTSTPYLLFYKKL
# Sequence of Lysosomal acid glucosylceramidase (Homo sapiens) (P04062 whole entry, looked up): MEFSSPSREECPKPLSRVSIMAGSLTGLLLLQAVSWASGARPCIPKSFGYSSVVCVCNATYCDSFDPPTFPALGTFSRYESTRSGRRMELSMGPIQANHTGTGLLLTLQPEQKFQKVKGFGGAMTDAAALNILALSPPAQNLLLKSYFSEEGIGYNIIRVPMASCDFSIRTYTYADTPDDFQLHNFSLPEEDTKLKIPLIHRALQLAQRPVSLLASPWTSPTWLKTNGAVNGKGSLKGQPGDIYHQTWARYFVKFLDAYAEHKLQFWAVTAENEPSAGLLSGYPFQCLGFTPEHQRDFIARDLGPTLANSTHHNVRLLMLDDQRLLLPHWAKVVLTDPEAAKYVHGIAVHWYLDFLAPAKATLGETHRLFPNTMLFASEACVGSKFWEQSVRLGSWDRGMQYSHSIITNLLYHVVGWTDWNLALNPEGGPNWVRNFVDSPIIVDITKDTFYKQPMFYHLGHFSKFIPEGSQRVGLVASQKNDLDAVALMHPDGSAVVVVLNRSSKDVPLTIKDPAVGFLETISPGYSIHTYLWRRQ
# Sequence of 3',5'-cyclic-AMP phosphodiesterase 4B (Homo sapiens) (Q07343 whole entry, looked up): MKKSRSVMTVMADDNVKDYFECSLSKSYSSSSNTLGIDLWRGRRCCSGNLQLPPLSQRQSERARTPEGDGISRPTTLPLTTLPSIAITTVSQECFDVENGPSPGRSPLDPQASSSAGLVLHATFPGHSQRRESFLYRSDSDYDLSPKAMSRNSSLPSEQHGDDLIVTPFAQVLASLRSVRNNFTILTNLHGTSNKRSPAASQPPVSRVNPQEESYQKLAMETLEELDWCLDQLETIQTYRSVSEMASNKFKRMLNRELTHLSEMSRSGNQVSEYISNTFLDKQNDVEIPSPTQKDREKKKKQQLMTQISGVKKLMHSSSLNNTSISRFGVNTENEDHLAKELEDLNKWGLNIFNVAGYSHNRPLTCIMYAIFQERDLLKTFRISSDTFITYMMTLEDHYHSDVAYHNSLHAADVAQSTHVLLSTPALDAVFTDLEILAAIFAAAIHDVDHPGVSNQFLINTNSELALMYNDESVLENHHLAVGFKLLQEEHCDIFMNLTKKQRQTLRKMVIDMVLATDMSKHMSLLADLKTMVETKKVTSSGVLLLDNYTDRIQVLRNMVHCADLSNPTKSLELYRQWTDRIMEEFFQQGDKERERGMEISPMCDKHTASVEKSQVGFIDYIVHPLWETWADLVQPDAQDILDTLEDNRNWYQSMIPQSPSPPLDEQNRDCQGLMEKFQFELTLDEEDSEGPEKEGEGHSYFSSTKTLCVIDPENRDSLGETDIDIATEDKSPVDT
# Sequence of Cytochrome P450 1A2 (Homo sapiens) (P05177 whole entry, looked up): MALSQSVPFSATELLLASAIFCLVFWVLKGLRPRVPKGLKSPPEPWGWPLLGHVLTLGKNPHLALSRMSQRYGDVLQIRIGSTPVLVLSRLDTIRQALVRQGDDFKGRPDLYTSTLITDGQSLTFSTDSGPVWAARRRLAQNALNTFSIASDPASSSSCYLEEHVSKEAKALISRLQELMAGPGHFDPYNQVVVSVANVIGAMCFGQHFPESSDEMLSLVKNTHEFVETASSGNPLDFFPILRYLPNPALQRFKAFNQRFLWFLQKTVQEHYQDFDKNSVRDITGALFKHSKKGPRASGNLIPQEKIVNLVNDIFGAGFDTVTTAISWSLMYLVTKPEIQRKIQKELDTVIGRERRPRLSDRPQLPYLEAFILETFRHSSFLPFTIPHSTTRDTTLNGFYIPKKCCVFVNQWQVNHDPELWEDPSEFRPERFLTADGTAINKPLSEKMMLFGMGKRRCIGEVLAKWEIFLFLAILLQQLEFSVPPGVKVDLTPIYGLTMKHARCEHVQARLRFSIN
compound,measurement,setting,value
CC(C)(C)NC[C@@H](O)c1ccc(O)c(CO)n1,Potency,[1],> 11.4 µM
same,"activity change, negative = inhibition",[2],-2.07%
same,"activity change, negative = inhibition",[3],10.1% [at 2.29 µM]
same,"activity change, negative = inhibition",[4],10.1%
same,"activity, negative = inhibition",[5],19.4%
same,Potency,[6],> 46 µM
same,Potency,[7],> 9.22 µM
same,Potency,[8],inactive
same,Potency,[9],inactive
same,Potency,[10],inactive
same,"activity, negative = inhibition",[11]; parasite line A,8.88%
same,"activity, negative = inhibition",[11]; parasite line B,0.372%
same,Potency,AS120,inactive
same,Potency,CP192,inactive
same,Potency,CP203,inactive
same,Potency,PC49,inactive
same,Potency,W2,inactive
Cc1nc2cnc(OCc3ccccc3)nc2n(Cc2ccc(F)cc2)c1=O,Potency,[1],> 11.4 µM
same,"activity change, negative = inhibition",[2],-22.4%
same,Potency,[3],7.94 µM (active)
same,"activity change, negative = inhibition",[4],-22.3%
same,"activity, negative = inhibition",[5],-3.29%
same,Potency,[6],> 9.22 µM
same,Potency,[7],> 46 µM
same,Potency,[8],inactive
COc1ccccc1-c1nc(NCc2ccccc2)c2ccccc2n1,Potency,[1],> 11.4 µM
same,"activity change, negative = inhibition",[2],24%
same,Potency,[3],0.398 µM (active)
same,"activity change, negative = inhibition",[4],-19.4%
same,"activity, negative = inhibition",[5],0.0453%
same,Potency,[6],> 46 µM
same,Potency,[7],> 46 µM
same,Potency,[8],inactive
same,Potency,[10],11.2 µM (active)
C[C@]12CC[C@H]3c4ccc(O)cc4CC[C@@H]3[C@H]1CC[C@@H]2OC(=O)CCC1CCCC1,Potency,[1],> 11.4 µM
same,"activity change, negative = inhibition",[2],-8.48%
same,Potency,[3],inactive
same,"activity change, negative = inhibition",[4],-0.474%
same,"activity, negative = inhibition",[5],1.67%
same,Potency,[6],> 46 µM
same,Potency,[7],> 9.22 µM
same,Potency,[8],inactive
same,Potency,[9],inactive
same,"activity, negative = inhibition",[11]; parasite line A,5.91%
same,"activity, negative = inhibition",[11]; parasite line B,2.07%
same,Potency,AS120,inactive
same,Potency,CP192,inactive
same,Potency,CP203,inactive
same,Potency,PC49,inactive
same,Potency,W2,9.53 µM (active)
O=C(O)[C@@H](S)[C@H](S)C(=O)O,Potency,[1],> 11.4 µM
same,"activity change, negative = inhibition",[2],8.2%
same,Potency,[3],inactive
same,"activity change, negative = inhibition",[4],-7.29%
same,"activity, negative = inhibition",[5],1.47%
same,Potency,[6],> 46 µM
same,Potency,[7],> 9.22 µM
same,Potency,[8],inactive
same,Potency,[9],inactive
same,Potency,[11]; parasite line A,10 µM (active)
same,Potency,[11]; parasite line B,7.08 µM (active)
same,Potency,AS120,5.62 µM (active)
same,Potency,CP192,12 µM (active)
same,Potency,CP203,10.7 µM (active)
same,Potency,PC49,11.2 µM (active)
same,Potency,W2,3.38 µM (active)
CC[C@H](CN(C)C)C(=O)c1ccco1,Potency,[1],> 11.4 µM
same,"activity change, negative = inhibition",[2],3.81%
same,Potency,[3],inactive
same,"activity change, negative = inhibition",[4],-14.2%
same,"activity, negative = inhibition",[5],-1.8%
same,Potency,[6],> 46 µM
same,Potency,[7],> 9.22 µM
same,Potency,[8],inactive
same,Potency,[9],inactive
CNc1ncncc1-c1ccc(C(=O)N(C)C)cc1,Potency,[1],> 11.4 µM
same,"activity change, negative = inhibition",[2],-7.23%
same,Potency,[3],15.8 µM (active)
same,"activity change, negative = inhibition",[4],7.99%
same,"activity, negative = inhibition",[5],8.34%
same,Potency,[6],> 46 µM
same,Potency,[7],> 46 µM
same,Potency,[8],inactive
same,Potency,[9],inactive
same,Potency,[10],inactive
NC(=O)[C@@H]1CCCN1Cc1ccc2c(c1)OCO2,Potency,[1],> 11.4 µM
same,"activity change, negative = inhibition",[2],-6.11%
same,Potency,[3],3.16 µM (active)
same,"activity change, negative = inhibition",[4],7.42%
same,"activity, negative = inhibition",[5],6.27%
same,Potency,[6],> 46 µM
same,Potency,[7],> 9.22 µM
same,Potency,[8],inactive
Cc1nc2ccc(NC(=S)N3CCC(C)CC3)cc2nc1C,outcome,[12],inactive
NS(=O)(=O)c1cc2c(cc1Cl)N[C@H](Cc1ccccc1)NS2(=O)=O,Potency,[1],> 11.4 µM
same,"activity change, negative = inhibition",[2],-4.23%
same,Potency,[3],3.16 µM (active)
same,"activity change, negative = inhibition",[4],23.7%
same,"activity, negative = inhibition",[5],1.94%
same,Potency,[6],> 46 µM
same,Potency,[7],> 9.22 µM
same,Potency,[8],inactive
same,Potency,[9],inactive
same,Potency,[10],inactive
same,"activity, negative = inhibition",[11]; parasite line A,6.22%
same,"activity, negative = inhibition",[11]; parasite line B,-2.36%
same,Potency,AS120,inactive
same,Potency,CP192,inactive
same,Potency,CP203,inactive
same,Potency,PC49,inactive
same,Potency,W2,inactive
COc1cc(N=C(N)N=C(N)N)c2ncccc2c1,Potency,[1],> 11.4 µM
same,"activity change, negative = inhibition",[2],-8.09%
same,Potency,[3],0.398 µM (active)
same,"activity change, negative = inhibition",[4],3.48%
same,"activity, negative = inhibition",[5],-1.33%
same,Potency,[6],> 46 µM
same,Potency,[7],> 9.22 µM
same,Potency,[8],inactive
